According to PubChem BioAssay:
Calls of active or inactive are those of the source.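 Rule for the calls: active = thallium flux through the channel raised or lowered by more than 3 SD from vehicle-only wells, actives on both sides; inactive = the rest.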

How the values were obtained:
Experiment in all cases: modulators of BK channel variants, profiling panel, selectivity assay, cell-based, U2OS BacMam, thallium flux, beta subunits (AID 1259406);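 note: initial slope of Thallos dye fluorescence rise after thallium is added; log ratio against the mean of 0.3% DMSO vehicle wells on the same plate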
[1] = test system: F380Y/beta2Delta; settings: at 30 µM
[2] = test system: F380Y/beta4; settings: at 30 µM
[3] = molecular target: Calcium-activated potassium channel subunit alpha-1 (Homo sapiens) + Leucine-rich repeat-containing protein 26 (Homo sapiens) (UniProt Q12791+Q2I0M4); settings: F380Y/Slo1WT/gamma1, at 30 µM
[4] = test system: R275C; settings: at 30 µM
[5] = test system: R275C/beta1; settings: at 30 µM
[6] = test system: R275C/beta2Delta; settings: at 30 µM
[7] = test system: R275C/beta4; settings: at 30 µM
[8] = test system: R275C/Slo1WT/beta2; settings: at 30 µM

Measured: log fold change Tl+ flux

Calcium-activated potassium channel subunit alpha-1 (Homo sapiens) + Leucine-rich repeat-containing protein 26 (Homo sapiens), sequence (Q2I0M4 whole entry, looked up, one chain of several): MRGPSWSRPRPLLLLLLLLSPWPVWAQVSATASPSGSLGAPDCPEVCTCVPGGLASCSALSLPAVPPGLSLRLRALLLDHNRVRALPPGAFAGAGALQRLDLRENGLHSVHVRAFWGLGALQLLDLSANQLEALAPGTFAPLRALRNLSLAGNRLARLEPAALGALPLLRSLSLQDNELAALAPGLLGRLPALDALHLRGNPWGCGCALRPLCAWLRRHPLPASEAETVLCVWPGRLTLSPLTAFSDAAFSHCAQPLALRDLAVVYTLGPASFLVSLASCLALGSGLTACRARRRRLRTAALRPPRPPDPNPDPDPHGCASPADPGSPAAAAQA

CCc1nn(CCCN2CCN(c3cccc(Cl)c3)CC2)c(=O)n1CCOc1ccccc1
active: [1] -0.507 | [2] -0.446 | [5] 0.378 | [6] 0.156 | [7] 0.207
inactive: [3] 0.00963 | [4] -0.055 | [8] -0.00757

CC(=O)Oc1ccccc1C(=O)Nc1ncc([N+](=O)[O-])s1
active: [3] 0.139 | [6] 0.237
inactive: [1] -0.0604 | [2] -0.0482 | [4] -0.00393 | [5] 0.0452 | [7] 0.0513 | [8] 0.00625

Nc1nc2c(ncn2CCC(CO)CO)c(=O)[nH]1
inactive: [1] -0.015 | [2] -0.0159 | [3] -0.013 | [4] 0.00432 | [5] 0.00335 | [6] 0.0147 | [7] -0.0144 | [8] -0.0115

CC(Cc1ccccc1)(NC(=O)CN)c1ccccc1 (stereo not drawn)
inactive: [1] 0.0679 | [2] 0.0357 | [3] -0.0139 | [4] 0.0158 | [5] 0.0479 | [6] 0.036 | [7] 0.0184 | [8] -0.037

Nc1nc2c(ncn2COC(CO)CO)c(=O)[nH]1
inactive: [1] 0.0461 | [2] 0.0377 | [3] -0.00437 | [4] 0.0708 | [5] -0.0192 | [6] 0.0472 | [7] -0.0224 | [8] -0.00303

COc1cc2c(cc1OC)C(=O)C(CC1CCN(Cc3ccccc3)CC1)C2 (stereo not drawn)
inactive: [1] 0.0718 | [2] 0.0262 | [3] -0.0241 | [4] -0.0742 | [5] 0.0129 | [6] -0.0194 | [7] 0.00155 | [8] 0.0243

C[C@@H]1CN(CCCn2c3ccccc3c3ccccc32)C[C@H](C)N1
active: [1] 0.138 | [2] 0.64 | [4] 0.377 | [5] 0.219 | [6] 0.146 | [7] 0.312
inactive: [3] 0.0245 | [8] 0.00517

CC(Oc1c(Cl)cccc1Cl)C1=NCCN1 (stereo not drawn)
inactive: [1] -0.00369 | [2] 0.0154 | [3] 0.00177 | [4] -0.0395 | [5] 0.0393 | [6] 0.00761 | [7] 0.0269 | [8] 0.0415

CCOC(=O)O[C@]1(C(=O)OCCl)CC[C@H]2[C@@H]3CCC4=CC(=O)C=C[C@]4(C)[C@H]3[C@@H](O)C[C@@]21C
inactive: [1] -0.0465 | [2] 0.0515 | [3] 0.0345 | [4] -0.0297 | [5] 0.0209 | [6] 0.00232 | [7] 0.00823 | [8] 0.00305

O=C(NCCO[N+](=O)[O-])c1cccnc1
inactive: [1] -0.00246 | [2] 0.013 | [3] 0.000443 | [4] -0.059 | [5] -0.0194 | [6] 0.000208 | [7] 0.0335 | [8] -0.00283

CC(=O)Nc1ccc(CC(=O)O)cc1
inactive: [1] -0.0235 | [2] -0.0309 | [3] -0.0302 | [4] -0.0367 | [5] -0.0357 | [6] -0.0277 | [7] -0.0244 | [8] -0.00738

Cc1ccnc2c1NC(=O)c1cccnc1N2C1CC1
inactive: [1] 0.0168 | [2] 0.0216 | [3] -0.00356 | [4] -0.0605 | [5] -0.00377 | [6] 0.0164 | [7] -0.0208 | [8] -0.00118

O=C(CCNNC(=O)c1ccncc1)NCc1ccccc1
inactive: [1] -0.0162 | [2] 0.0308 | [3] 0.00963 | [4] -0.0947 | [5] -0.0338 | [6] 0.038 | [7] 0.0195 | [8] 0.0406

OCCOCCN1CCN(C2=Nc3ccccc3Sc3ccccc32)CC1
active: [2] 0.186 | [5] 0.15 | [6] 0.106 | [7] 0.142
inactive: [1] 0.0505 | [3] 0.0336 | [4] -0.011 | [8] -0.027

NS(=O)(=O)c1cc(C(=O)O)c(NCc2ccco2)cc1Cl
inactive: [1] -0.0211 | [2] 0.0269 | [3] -0.028 | [4] -0.0468 | [5] -0.0154 | [6] -0.0184 | [7] 0.000317 | [8] 0.0743

COc1ccc(CN2CCN(C(c3ccc(F)cc3)c3ccc(F)cc3)CC2)c(OC)c1OC
inactive: [1] -0.015 | [2] 0.0162 | [3] -0.00669 | [4] -0.0264 | [5] -0.0636 | [6] -0.0699 | [7] 0.0197 | [8] -0.00919

COc1ccc(C2CNC(=O)C2)cc1OC1CCCC1 (stereo not drawn)
active: [2] -0.115
inactive: [1] -0.0248 | [3] -0.000443 | [4] 0.0314 | [5] 0.031 | [6] -0.00816 | [7] 0.0303 | [8] 0.00671

C[C@@H]1C[C@H]2[C@@H]3C[C@H](F)C4=CC(=O)C(Cl)=C[C@]4(C)[C@@]3(F)[C@@H](O)C[C@]2(C)[C@@]1(O)C(=O)CO
active: [2] 0.131 | [5] 0.354 | [7] 0.148
inactive: [1] -0.0145 | [3] 0.0637 | [4] 0.0158 | [6] 0.0934 | [8] 0.0468

CC(=O)O[C@H]1C[C@@H]2CC[C@@H]3[C@H](CC[C@@]4(C)[C@H]3C[C@H]([N+]3(C)CCCCC3)[C@@H]4OC(C)=O)[C@@]2(C)C[C@@H]1N1CCCCC1
inactive: [1] 0.00769 | [2] 0.00267 | [3] -0.00222 | [5] 0.00114 | [6] -0.0355 | [7] 0.018 | [8] 0.0408
active: [4] -0.114

CCc1c(C)[nH]c2c1C(=O)C(CN1CCOCC1)CC2 (stereo not drawn)
inactive: [1] 0.0445 | [2] -0.00138 | [3] -0.0511 | [4] 0.0162 | [5] -0.0312 | [6] 0.0494 | [7] -0.0175 | [8] 0.00393

CN1CCN(c2c(F)cc3c(=O)c(C(=O)O)cn4c3c2SCC4)CC1
inactive: [1] 0.0235 | [2] -0.00383 | [3] 0.0303 | [4] -0.068 | [5] 0.019 | [6] 0.0239 | [7] 0.00729 | [8] -0.0231

CNNCc1ccc(C(=O)NC(C)C)cc1
inactive: [1] 0.00407 | [2] -0.0214 | [3] -0.0918 | [5] -0.022 | [6] -0.0281 | [7] 0.042 | [8] 0.0113
active: [4] -0.164

COc1cc2nc(N3CCN(C(=O)C4COc5ccccc5O4)CC3)nc(N)c2cc1OC (stereo not drawn)
inactive: [3] -0.00742 | [4] -0.0618 | [5] 0.0698 | [6] -0.0306 | [7] -0.0729 | [8] 0.00736
active: [1] -0.269 | [2] -0.235

O=C1CC2(CCCC2)CC(=O)N1CCCCN1CCN(c2ncccn2)CC1
inactive: [1] 0.0619 | [2] 0.0587 | [3] 0.00932 | [4] 0.00417 | [5] 0.0329 | [6] -0.0367 | [7] 0.0017 | [8] -0.02

COC(=O)C1=C(C)NC(C)=C(C(=O)OCC(C)C)C1c1ccccc1[N+](=O)[O-] (stereo not drawn)
active: [1] 0.514 | [2] 0.853 | [3] 0.622 | [4] 0.676 | [5] 0.741 | [6] 0.206 | [7] 1.13 | [8] 1.07

Brc1c(NC2=NCCN2)ccc2nccnc12
inactive: [1] -0.06 | [2] -0.0578 | [3] -0.0163 | [4] -0.0123 | [5] 0.0524 | [6] -0.0061 | [7] 0.0292 | [8] 0.0556

C#C[C@]1(O)CC[C@H]2[C@@H]3CCc4cc(OC)ccc4[C@H]3CC[C@@]21C
inactive: [1] -0.0353 | [2] 0.0115 | [3] -0.0403 | [4] -0.0453 | [5] 0.019 | [6] -0.00738 | [7] 0.00852 | [8] -0.04

COCc1c(C(C)C)nc(C(C)C)c(/C=C/[C@@H](O)C[C@@H](O)CC(=O)O)c1-c1ccc(F)cc1
inactive: [4] 0.0107 | [8] 0.0728
active: [1] 0.143 | [2] 0.268 | [3] 0.103 | [5] 0.391 | [6] 0.192 | [7] 0.207

CCOC(=O)C1=C(C)NC(C)=C(C(=O)OC)C1c1cccc(Cl)c1Cl (stereo not drawn)
inactive: [3] 0.00637 | [4] -0.00728 | [5] -0.0274 | [6] 0.0156 | [7] 0.114 | [8] -0.0293
active: [1] -0.162 | [2] -0.261

CCCc1nc(C)c2c(=O)[nH]c(-c3cc(S(=O)(=O)N4CCN(CC)CC4)ccc3OCC)nn12
inactive: [1] 0.0398 | [2] 0.0304 | [3] 0.0127 | [4] -0.0462 | [5] 0.019 | [6] 0.017 | [7] -0.00355 | [8] 0.00306

Oc1ccc(C2CNCCc3c2cc(O)c(O)c3Cl)cc1 (stereo not drawn)
inactive: [1] 0.057 | [2] 0.0586 | [3] 0.0552 | [4] -0.0214 | [5] 0.0235 | [6] 0.0656 | [7] 0.0211 | [8] 0.0233
